Assay results as given in PubChem BioAssay AID1159580 (chemical genetic matrix, 2015).
Out of some 5,500 compounds screened, about 2,000 (36%) were called active. Not shown: some 18% with an inconclusive outcome. No stated cut-off is given here; in the data, active means normalized growth mostly below about 0.91 (no sharp cut-off); inconclusive means no clear call, values can overlap the other calls; inactive means mostly above about 0.92. The list shows a part of the results.

Assay: chemical genetic growth profiling, strain panel (AID 1159580);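 further: tested at 20 µM; growth read once vehicle control cultures reached saturation at 30 °C; 1 = growth at the plate median or of vehicle wells; lower values mean less growth of the strain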
Details: growth OD

Measured: normalized growth

O=C(NC(=S)Nc1ccc(Cl)cc1)c1ccc([N+](=O)[O-])o1
inactive: S. cerevisiae deletion strains, locus YAL013W, strain DEP1, active compounds read low 0.958 | S. cerevisiae deletion strains, locus YBR229C, strain ROT2, active compounds read low 0.975 | S. cerevisiae deletion strains, locus YDL101C, strain DUN1, active compounds read low 1.03 | S. cerevisiae deletion strains, locus YDL134C, strain PPH21, active compounds read low 0.999 | S. cerevisiae deletion strains, locus YDR150W, strain NUM1, active compounds read low 0.964 | S. cerevisiae deletion strains, locus YEL061C, strain CIN8, active compounds read low 0.98 | S. cerevisiae deletion strains, locus YGR078C, strain PAC10, active compounds read low 0.963 | S. cerevisiae deletion strains, locus YHR030C, strain SLT2, active compounds read low 0.714 | S. cerevisiae deletion strains, locus YHR087W, strain rtc3, active compounds read low 0.955 | S. cerevisiae deletion strains, locus YJR043C, strain POL32, active compounds read low 0.985 | S. cerevisiae deletion strains, locus YJR075W, strain HOC1, active compounds read low 0.984 | S. cerevisiae deletion strains, locus YLR039C, strain RIC1, active compounds read low 0.899 | S. cerevisiae deletion strains, locus YLR058C, strain SHM2 (second series), active compounds read low 0.984 | S. cerevisiae deletion strains, locus YLR085C, strain ARP6, active compounds read low 0.892 | S. cerevisiae deletion strains, locus YLR262C, strain YPT6, active compounds read low 0.917 | S. cerevisiae deletion strains, locus YML094W, strain GIM5, active compounds read low 0.945 | S. cerevisiae deletion strains, locus YMR219W, strain ESC1, active compounds read low 0.978 | S. cerevisiae deletion strains, locus YMR263W, strain SAP30, active compounds read low 0.985 | S. cerevisiae deletion strains, locus YNL128W, strain TEP1, active compounds read low 0.979 | S. cerevisiae deletion strains, locus YNL153C, strain GIM3, active compounds read low 0.999 | S. cerevisiae deletion strains, locus YNL298W, strain CLA4 (second series), active compounds read low 0.912 | S. cerevisiae deletion strains, locus YNL322C, strain KRE1, active compounds read low 0.96 | S. cerevisiae deletion strains, locus YNR030W, strain Alg12, active compounds read low 0.956 | S. cerevisiae deletion strains, locus YOL006C, strain TOP1, active compounds read low 0.999 | S. cerevisiae deletion strains, locus YPL055C, strain LGE1, active compounds read low 0.937 | S. cerevisiae deletion strains, locus YPL241C, strain CIN2, active compounds read low 1.08 | S. cerevisiae strains, strain wild type, active compounds read low 0.981
active: S. cerevisiae deletion strains, locus YPR135W, strain CTF4, active compounds read low 0.577
